# From PubChem BioAssay AID652104 (National Center for Advancing Translational Sciences (NCATS), 2013)
# In all, about 410,000 compounds went through this assay and about 7,200 (1.8%) were called active. A call without a number means that no potency is given here. Roughly 7% stayed inconclusive and do not appear here. Calls follow the shape of the dose curve; as a rule, active = well fitted activation curve with a large enough effect; inconclusive = small, poorly fitted or top-dose-only effect, or another doubt; inactive = no such curve, though single readings can be large or run the other way. For the sample, actives were picked, then their nearest neighbours and some compounds at random.
# Assay: qHTS of TDP-43 Inhibitors; also: nearly all actives have a fitted effect of over 50% in size
# Details: TDP-43 expressing yeast growth rescue, BacTiter-Glo, 24 h; series mostly up to 46.1 µM
# Source text: The goal of this project is to identify new chemical probes capable of reversing the toxicity associated with TDP-43 which is associated with frontotemporal lobar degeneration and amyotrophic lateral sclerosis. These compounds will provide a complementary approach to deciphering the tangled mechanisms of toxicity and protection that we have uncovered through genome-wide genetic screens and are beginning to uncover in a large-scale proteomics analysis with mass spectroscopy.
# To this end, a miniaturized assay was developed to be screened against the Molecular Libraries Small Molecule Repository (MLSMR) to discover TDP-43 inhibitors. Please note that in the set-up this yeast-based assay compounds that inhibit as TDP-43, have a read-out as activators.
# NIH Chemical Genomics Center [NCGC]
# NIH Molecular Libraries Probe Centers Network [MLPCN]
# Assay Submitter (PI): Susan Lindquist, Whitehead Institute/MIT
# Dispense 2.5 microL yeast galactose medium per 1536-well plate, pin compound, dispense 2.5 microL TDP-43 expressing yeast in galactose medium at OD600=0.02 (pregrown in raffinose medium to mid-log phase) per well, incubate for 24 hr at 30 deg C, and cell growth will be measured using 5 microL of Bactiter/Glo reagent to entire plate and read using Luminescence Protocol in ViewLux.
# Potency is read from the fitted curve at half-maximal effect.
SMILES,Potency,growth rescue (activation)
COc1ccc(C(=O)c2oc3ccccc3c2NC(=O)COc2cccc(C)c2)cc1,,9.29% [at 9.22 µM] (inactive)
COc1ccc(C2=NS(=O)(=O)N(C)C(C(=O)N(C)Cc3ccccc3)=C2)cc1,inactive,
CC(=O)c1ccc(NC(=O)CSc2nnc(NC(=O)Nc3ccccc3)s2)cc1,inactive,
CCCNC(=O)C1CCC(Cn2c(=O)c3sccc3n(Cc3ccccc3F)c2=O)CC1 (stereo not given),inactive,
CCN(CC)C(=O)CSc1ncnc2c1cnn2-c1ccccc1,15.8 µM (active),
COc1ccc(Cn2ccn(Cc3cccc(OC)c3)c(=O)c2=O)cc1,inactive,
CCCN(CCC)CCNC(=O)c1ccc2c(c1)NC(=O)C(CS(=O)(=O)Cc1cccc(Br)c1)N2 (stereo not given),inactive,
O=C(c1ccc(N2CCOCC2)c([N+](=O)[O-])c1)N1CCN(c2ccccc2F)CC1,14.1 µM (active),
CCCC(=O)N1CCC1(C)C(=O)NS(=O)(=O)c1ccc(Cl)cc1 (stereo not given),inactive,
Cc1ccc2cccc(NC(=O)c3ccc(OC(C)C)cc3)c2n1,11.2 µM (active),
Cn1c(=O)c2sccc2n2c(CCC(=O)NCc3ccccc3Cl)nnc12,inactive,
CN(C)C(CNC(=O)CCCOc1ccccc1)c1ccco1 (stereo not given),inactive,
CN(Cc1ccccc1)c1ncnc2onc(-c3ccc(F)cc3)c12,35.5 µM (active),
COc1cccc(CNC(=O)c2ccc3c(c2)N(Cc2ccc(C(F)(F)F)cc2)C(=O)c2ccccc2S3)c1OC,inactive,
Cc1ccc2oc(=O)c3cnn(CC(=O)N4CCN(c5cccc(Cl)c5)CC4)c3c2c1,inactive,
COc1ccc(CCNC(=O)C(=O)NCC(c2ccco2)S(=O)(=O)c2cccs2)cc1OC (stereo not given),inactive,
CCCCNC(=O)CSc1nc2cc3c(cc2c(=O)n1CCCCCC(=O)NCc1ccc2c(c1)OCO2)OCO3,inactive,
Cc1cccc(NC(=O)CSc2nnc(CNC(=O)c3cccc(C)c3)n2-c2ccccc2)c1,inactive,
C[C@@H](Nc1nc(-c2ccccc2)nc2c1oc1ccccc12)C(=O)O,inactive,
COc1ccc(CCNc2nc(-c3ccc(F)cc3)cc(C(F)(F)F)n2)cc1OC,inactive,
CCOc1ccc(CNC(=O)Cn2cc3c(n2)-c2c(oc(C(=O)N4CCCC4)c2C)CC3)cc1,inactive,
O=C(NCc1ccc2c(c1)CCN2C(=O)c1ccccc1)Nc1cc(F)ccc1F,inactive,

SMILES,Potency,growth rescue (activation)
COc1cc(C(=O)N2CCC(c3ccncc3)CC2)cc(OC)c1OC,,-21.7% [at 9.22 µM] (inactive)
O=C(Cn1nc(Cc2cccnc2)c2ccccc2c1=O)N1CCN(c2ccccc2F)CC1,inactive,
Cc1ccc(Cl)cc1NC(=O)CCS(=O)(=O)c1ccc(Br)s1,inactive,
Cc1nc2ccc(C(=O)N3CCN(c4ccccc4)CC3)cc2s1,14.1 µM (active),
O=C(Nc1ccccc1C(=O)O)c1ccc(N2C(=O)C3CC=CCC3C2=O)cc1 (stereo not given),inactive,
COc1ccc(Nc2ncc3c(n2)CCN(C(=O)OC(C)(C)C)C3)cc1,14.1 µM (active),
O=C(N/N=C/c1cccc(OCc2ccccc2)c1)c1ccc(Br)o1,11.2 µM (active),
COc1cc(OC)c(N(C)C(=O)c2cc3c(=O)oc4ccccc4c3s2)cc1Cl,inactive,
Cc1c(NC(=O)Cc2ccccc2)cccc1-c1nc2cccnc2s1,inactive,
Cc1cc(C)cc(OCC(=O)Nc2c(C(=O)c3ccccc3)oc3ccccc23)c1,inactive,
O=C(COc1ccc2ccc(=O)oc2c1)NCC(O)c1ccccc1 (stereo not given),inactive,
COc1ccccc1N1CCN(c2ccc([N+](=O)[O-])nc2)CC1,inactive,
COc1ccc(-c2noc(CSc3nc4ccc(C)cc4[nH]3)n2)cc1,inactive,
Cn1nnnc1SCCCNCc1ccc(Cl)cc1,,7.89% [at 9.22 µM] (inactive)
COc1cc(CNCCSc2nnnn2C)ccc1OCc1c(F)cccc1Cl,inactive,
CC(C)c1cccc(C(C)C)c1Nc1cn[nH]c1,3.98 µM (active),
CCOC(=O)C1=C(c2ccccc2)Nc2ncnn2C1c1ccc(Cl)cc1 (stereo not given),inactive,
CSC(=S)N/N=C/c1c[nH]c2ccccc12,12.6 µM (active),
Cc1ccc(Cl)cc1NC(=O)NC1COc2ccccc2C1 (stereo not given),inactive,
CC(c1ccco1)N(C(=O)Nc1ccccc1)C1CCCCC1 (stereo not given),inactive,
CN1CCN(C(CNC(=O)c2ccccc2F)c2ccc3c(c2)OCO3)CC1 (stereo not given),inactive,
Cc1cccc(OCCSc2nc3ccccc3n2CC(=O)N2CCCCC2)c1C,35.5 µM (active),

SMILES,Potency,growth rescue (activation)
COc1cc(OC)c(NC(=O)c2cc(S(=O)(=O)N3CCCC3)cn2C)cc1Cl,inactive,
O=C(COC(=O)c1ccccc1Br)Nc1nnc(-c2ccccc2)o1,22.4 µM (active),
COc1ccc(CCn2cc3c(c2-c2ccc(Br)cc2)c(=O)n(C)c(=O)n3C)cc1OC,inactive,
Cc1ccc(-c2nnc3c4ccccc4c(C)nn23)cc1NC(=O)c1cccc(Br)c1,inactive,
Cc1ccccc1Nc1nc(N)nc(COC(=O)CCC(=O)c2ccc(F)cc2)n1,inactive,
COc1ccc(C2CC(=O)NC(=O)C2)cc1,inactive,
COc1ccc(N2CCN(C(=O)c3c(C)oc4nc(C)nc(N5CCCC5)c34)CC2)cc1,inactive,
O=C(NCCc1ccccc1)c1ccc2c(c1)N(Cc1ccccc1)C(=O)c1ccccc1S2(=O)=O,inactive,
CN1c2ccc(C=O)c3c(C=O)ccc(c23)N(C)C1(C)C,inactive,
CCOC(=O)c1ccc(NC(=O)Cn2c(=O)n(-c3ccc(C)cc3)c(=O)c3c2cnn3C)cc1,inactive,
O=C(COc1ccc(Cl)cc1)Nc1ccccc1OCc1cc(=O)n2ccccc2n1,inactive,
Cc1cccc(NC(=O)C2CCN(S(=O)(=O)c3c(C)noc3/C=C/c3ccco3)CC2)c1,inactive,
CC(=O)c1nc2ccccc2n1Cc1ccccc1,11.2 µM (active),
N/C(=N\OC(=O)CCC1CCCCC1)c1ccccn1,8.91 µM (active),
COc1ccc(NC(=O)C(c2ccccc2)N2Cc3ccccc3C2=O)cc1 (stereo not given),,0% [at 9.22 µM] (inactive)
CCC1CCCCN1C(=S)NC(=O)c1ccco1 (stereo not given),inactive,
CCOc1cc(CNC(=O)c2sc3ncnc(N(C)C4CCCCC4)c3c2C)ccc1OC,inactive,
Cc1cccc(N2CCN(C(=O)CCSCc3ccccc3F)CC2)c1C,20 µM (active),
O=C(O)c1[nH]c2ccccc2c1C(c1cccc(O)c1)c1c(C(=O)O)[nH]c2ccccc12,inactive,
CCc1ccc(NC(=O)c2nn(-c3ccc(C)cc3)c(=O)n(C)c2=O)cc1,,19% [at 9.22 µM] (inactive)
O=S(=O)(c1ccccc1)N1CCC(c2ccccc2)CC1,inactive,
